# Only a selection was taken, and hits are over-represented in it overall.
# 14-3-3g Raf – alters human 14-3-3 gamma binding to Raf peptide. FP, 14-3-3gamma / TMR-pS259-Raf peptide binding. inhibition, % at 40 µM. 160,000 tested, 0.19% active. AID 422; in the data active means inhibition above about 30%;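 further: 0% = protein plus tracer without compound and 100% = blank with tracer alone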
# Target sequence (P61981 whole entry, looked up): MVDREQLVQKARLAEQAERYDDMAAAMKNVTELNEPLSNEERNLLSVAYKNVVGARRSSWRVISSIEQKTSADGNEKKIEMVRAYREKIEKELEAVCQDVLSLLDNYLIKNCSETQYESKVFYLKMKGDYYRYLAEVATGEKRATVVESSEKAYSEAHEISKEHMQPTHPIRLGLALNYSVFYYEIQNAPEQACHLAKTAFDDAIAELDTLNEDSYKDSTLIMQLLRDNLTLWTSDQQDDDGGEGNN
# Active calls of the source: *; + = active, no number.
SMILES,14-3-3g Raf
O=C(NCc1cccnc1)c1cc2nc(-c3cccs3)cc(C(F)(F)Cl)n2n1,39.4*
Cc1nnc(C)n1N1C(=O)c2cccc3cccc(c23)C1=O,-6.1
O=C1c2ccc3c4c(ccc(c24)C(=O)N1c1ccccc1)N(c1ccccc1)C3=O,-69.1
O=C(Nc1cc(C(=O)Nc2ccc(S(=O)(=O)O)cc2S(=O)(=O)O)cc(C(=O)Nc2ccc(S(=O)(=O)O)cc2S(=O)(=O)O)c1)Nc1cc(C(=O)Nc2ccc(S(=O)(=O)O)cc2S(=O)(=O)O)cc(C(=O)Nc2ccc(S(=O)(=O)O)cc2S(=O)(=O)O)c1,31.8*
CC1CC(=O)C(CC(=O)O)C1C[N+](=O)[O-] (stereo not drawn),30.3*
COc1ccc2nc(C)cc(Nc3ccc(F)cc3)c2c1,-66.4
CN(c1ccccc1)c1ccc(C2C3=C(CC(C)(C)CC3=O)OC3=C2C(=O)CC(C)(C)C3)cc1,1.9
CC1=NN(C(=O)c2ccc(Cl)cc2)C(C)(C)C1,49.1*
CC1(C)COCN1C(=O)c1cc2c(=O)n3ccccc3nc2s1,-3.3
O=C(CCN1C(=O)c2ccccc2C1=O)NCc1ccccn1,177.4*
Cc1ccccc1NC(=O)c1cc2ccccc2c(C=Nc2ccc([N+](=O)[O-])cc2O)c1O,-105.5
CNc1cc(Nc2ccc(C)cc2)c2c3c(onc13)-c1ccccc1C2=O,-89.4
COc1cc(C2NC(=O)NC(C)=C2C(=O)OCC(C)C)cc(Cl)c1O (stereo not drawn),-3.5
O=C(OCCN1CCCCC1)c1ccccc1F,-2.6
CC(=O)OCCNc1cc(N2CCN(C)CC2)c2noc3c2c1C(=O)c1ccccc1-3,-69.9
COc1ccc(/C(O)=C2\C(=O)C(=O)N(CCCn3ccnc3)C2c2ccccc2F)cc1 (stereo not drawn),36.7*
Cc1ccc(-c2ccccc2)n1-c1ccc(O)c(C(=O)O)c1,-39.0
COCCNC(=O)c1ccc2c(c1)nc(C)n2-c1ccccc1OC,-128.7
O=C(NCc1cccc(C(F)(F)F)c1)c1cc([N+](=O)[O-])nn1Cc1ccccc1,1.5
CC(=O)N1c2ccc(S(=O)(=O)CCC(=O)NCc3ccccc3)cc2CC1C (stereo not drawn),19.8
CCOC(=O)c1ccc(NC(=O)Cn2cccc2)cc1,-4.3
CSCCOC(=O)C1=C(C)NC(=O)NC1c1ccc2ccccc2c1 (stereo not drawn),-10.9
COC(=O)c1ccc(N=Cc2c(OC(=O)c3cccc([N+](=O)[O-])c3)ccc3ccccc23)cc1,3.2
CN1C(=O)c2ccccc2C(C(=O)NCCN2CCc3ccccc3C2)C1c1cn(C)c2ccccc12 (stereo not drawn),-5.9
CSc1nnc2c3cc(F)ccc3n(Cc3ccccc3)c2n1,112.8*
SMILES,14-3-3g Raf
O=C(Nc1cc(C(=O)N2CCCCCC2)ccc1N1CC2CC(C1)c1cccc(=O)n1C2)c1ccc(F)cc1 (stereo not drawn),-5.9
N#Cc1nc2[nH]c3ccccc3c2nc1C#N,-12.4
NS(=O)(=O)c1ccc(CNC(=O)c2ccc(F)cc2)cc1,-7.2
COC(=O)c1ccc(C(=O)OC)c(NC(=O)c2ccc(OC)cc2OC)c1,-32.6
O=C(CSc1nc2c(c(=O)n1-c1ccc(Br)cc1)SCC2)NC1CCCCC1,-10.9
Cc1c(C(=O)NCc2cccs2)oc2ccc(S(=O)(=O)N3CCOCC3)cc12,-1.9
COC(=O)CC1SC(=O)NC1=Nc1ccc(O)cc1 (stereo not drawn),-6.5
CCOC(=O)C1Nc2ccc(C(=O)O)cc2C2C=CCC12 (stereo not drawn),-81.8
Cc1ccc2cc3cc(C(=O)N4CCC(N5CCCCC5)CC4)oc3nc2c1,-5.8
Cc1ccc(S(=O)(=O)Nc2cc(C(=O)NCc3cccnc3)ccc2N2CCCCC2)cc1,36.6*
Cc1ccc(NC(=O)CN2c3cccc4cccc(c34)S2(=O)=O)cc1Br,-12.5
O=C(NCc1ccccn1)C1CCN(S(=O)(=O)c2cccs2)CC1,7.9
CCCOc1ccc(/C(O)=C2/C(=O)C(=O)N(CCN(C)C)C2c2ccc(O)c(OC)c2)cc1 (stereo not drawn),-0.6
Oc1ccccc1-c1nc(Nc2ccc(F)cc2)c2ccccc2n1,-0.1
CCOC(=O)c1ccc(NC2=CC(=NS(=O)(=O)c3ccc(OC)cc3)c3ccccc3C2=O)cc1,81.7*
COc1ccc(OC)c(S(=O)(=O)Nc2ccc(C(C)=O)cc2)c1,-2.0
COc1ccc2cc3cc(C(=O)N4CCC(C)CC4)sc3nc2c1,7.3
CCC(SC1=Nc2ccccc2C2=NC(Cc3ccccc3)C(=O)N12)C(=O)NCc1cccnc1 (stereo not drawn),-8.3
COc1ccccc1C1/C(=C(\O)c2ccc(Cl)cc2)C(=O)C(=O)N1CCCn1ccnc1 (stereo not drawn),6.1
Cc1ccc(C(=O)N2CCC(C)CC2)cc1,-14.7
